For this test, the system named is VDR:RXRa (NR concentration 270 nM, RXRa partner concentration 90 nM). Briefly: PBM binding z-score (relative to random genomic background probes); higher = stronger binding; sequences stand for … in GC…GCGATTGACAGCGTAGAATGAAGG
The procedure: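 Protein-binding microarray (Agilent 4x180K custom design, double-stranded 60-nt probes: 5' GC cap, 34-nt variable region, 24-nt constant primer region; full probe sequence given). Purified or IVT nuclear receptor:RXRα heterodimers (3:1 NR:RXRα, mostly 270:90 nM) or homodimers were incubated for 1 h in PBS with 2% milk and no ligand, then detected with Alexa488 antibodies. Fluorescence from o1-orientation probes (~5 replicates averaged) was converted to z-scores against 500 random hg19 background probes. Variable regions are seed direct-repeat (DR0–DR5) sites, all their single-nucleotide variants and half-site ablations.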
Regarding ATCGAAAGGTCGTGACGTGAGTATACAGAAAGGC, the PBM binding z-score came out at 3.03.
As for ATCTCTAGGTAACAAGGTCAGTGAAAGAGAGGAC, the PBM binding z-score is 2.12.
Turning to TAGCATAGGTCATGCGGGCCAGTATAGTGTCGGC, the PBM binding z-score turned out to be 4.32.
TCTAGCAGGCCATAGGGTCACTCAAGAGGTACGG gave a PBM binding z-score of 2.62.
The same measure for ATCTCTAGGTAAATGTTCAGTGAATCCCGAGGAT: -0.0606; for ATATATAGGTTAGGGTCATTCAGAAAGTAGGGAA: 4.75; for GGAACGGGGGCATTCGAGTTGATAGCATGGCGAT: 5.52.
The value for ATATGTAGGTTAGAGTCATTCAGAAAGTAGGGAA was 0.295.
The same measure for CCGAGTAGGTTACGAGGGGGCTTTCAGTGCGAAT: 2.13; for CCTACTGGGCGAAGGTCATTGATCAGTCAAAGCA: 2.18; for ATCCAAAGGTCGAGGTGAGTATAGAGAAAGGGAA: 3.05.
Sequence ATCGAAAGGTCGACGAGGTGAGAATACACCGTTT registered a PBM binding z-score of 5.52.
The value for AGTCAAAGTTCACTAGGCAACGTAAGATTCAGCT was 3.13; that for GATACAGGGTCAGCTAGAGGGCAGAGTATGGAAA was 4.22.
The sequence TTGAGTAGGTTACGGGGGCATTCAGGGATGAAGA showed a PBM binding z-score of 4.34.
ATCGAATGGTCGTGAGGTGAGTATACAGAAAGGC registered a PBM binding z-score of -0.0757.
The same measure for CGTCCAAGGTAAGAGAGGTCAGTGAATGCCGAGT: 4; for TAGCCTAGGTCATGCGGGTCAGTATAGTGTCGGC: 5.81; for CGAACTAGGTCAAAGGCCAGTGAAAGGCGACGTA: 1.74.
The value for CAGCCTAGTTCAGGGCCAGTATAGGAGGAACGTT was -0.0838; that for CCGAGTAGGTTACGAGGGGGCGTTCAGTGCGAAT was 4.72.
The value for CTATGTAGGTTAAGGGGTTCATTCAGTTTGAAAG was 7.62; that for ATATGGAGGTTAAGGGTCATTCAGGTTGGTTCGC was 6.32.
In turn, CCGAGCAGGTTACGAGGGGGCATTCAGTGCGAAT registered a PBM binding z-score of 5.27.
For CGAACTAGGTCAAATGACAGTGAAAGGCGACGTA, the PBM binding z-score was found to be 1.63.
The value for AGAATGGGGTTAAGATCAGGGAAACAGAATACAT was 2.91.
Sequence TCTAGTTGGTCATGGAGGTCACACACGACGGGTA registered a PBM binding z-score of 5.98.
The same measure for CGAACTAGGTCAAAGGACAGTGAGAGGCGACGTA: 1.19; for ATATGTAGGTTAGGGTCCTTCAGAAAGTAGGGAA: 0.818.
The value for ACTAGTTGGTCAGCTGGGGTCACACACAATTCGG was 4.93.
CGTCTAAGTTCAAGGTAACGTAACAGAAAGCAGC: the PBM binding z-score worked out at 3.43.
The same measure for TCGAGTAGGTTACGGGGGCATTTAGGGATGAAGA: 3.96.
Take CTAACTAGGTCACCAGGACAGTGAAGAGGTTGGA: the PBM binding z-score came out at 2.06.
The same measure for CGAACTAGCTCAAAGGACAGTGAAAGGCGACGTA: -0.564; for CGAACTGGGTCAAAGGACAGTGAAAGGCGACGTA: 1.39; for CCTTACGGGTCTAGGTTATAGCACGGGTGGTACG: -0.339.
The value for CCTTACGGGTCAAGGTTGTAGCACGGGTGGTACG was 3.02.
Regarding ATATGGAGGTTAGCTGGGGTCATTCAGACTAGGC, the PBM binding z-score was 6.86.
For ATATGTGGGTTATCGGGTCATTCAGTTTGCGCAT, the PBM binding z-score stood at 5.21.
The value for TCGAGTAGGTTACGGGTGCATTCAGGGATGAAGA was 3.53.

The record behind these values is the supplement of paper PMC6555819.
